# Assay results published in PubChem BioAssay (EPA / NIEHS).
# “And” between values parts separate entries of the source, which are not always exact repeats. Equal values may be shown once. Inconclusive results are not listed. The source holds several records for some structures; these can differ, active in one and inactive in another. The source made the active and inactive calls. How the source made its calls: active means hit-call score of the fitted dose curve at least 0.9, where 1 is the maximum; inconclusive means response in the unintended direction; inactive means score below 0.9.
# Key:
# [1] = target: Glycogen synthase kinase-3 beta (Homo sapiens) (UniProt P49841); experiment: NVS_ENZ_hGSK3b: NovaScreen (NVS) Enzymatic Assay for human Glycogen Synthase Kinase-3 beta (GSK3b) (AID 2283165)
# Chain of Glycogen synthase kinase-3 beta (Homo sapiens) (P49841 whole entry, looked up): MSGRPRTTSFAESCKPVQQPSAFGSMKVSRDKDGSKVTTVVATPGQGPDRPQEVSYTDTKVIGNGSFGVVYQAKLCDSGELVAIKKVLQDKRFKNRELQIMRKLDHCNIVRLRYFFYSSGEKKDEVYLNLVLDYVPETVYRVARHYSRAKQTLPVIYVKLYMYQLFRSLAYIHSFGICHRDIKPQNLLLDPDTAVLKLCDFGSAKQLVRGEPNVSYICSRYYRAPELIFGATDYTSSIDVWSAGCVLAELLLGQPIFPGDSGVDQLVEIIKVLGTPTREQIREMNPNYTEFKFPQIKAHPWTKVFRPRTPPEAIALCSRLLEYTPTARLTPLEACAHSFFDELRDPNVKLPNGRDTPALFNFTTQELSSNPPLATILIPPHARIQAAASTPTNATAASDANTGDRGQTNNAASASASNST
# Summary of the method: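 Recombinant enzyme with specific fluorescent substrate, 1 h, product separated by electrophoretic mobility shift. Primary duplicate screen at 25 uM; actives (e.g. 30% inhibition) followed in singleton concentration-response to 50 uM. Signal loss fitted versus DMSO.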
# [2] = target: human Janus Kinase 2 (Jak2), JAK2 (gene 3717) (UniProt O60674); experiment: NVS_ENZ_hJak2: NovaScreen (NVS) Enzymatic Assay for human Janus Kinase 2 (Jak2) (AID 2283169)
# Chain of human Janus Kinase 2 (Jak2), JAK2 (gene 3717) (O60674 whole entry, looked up): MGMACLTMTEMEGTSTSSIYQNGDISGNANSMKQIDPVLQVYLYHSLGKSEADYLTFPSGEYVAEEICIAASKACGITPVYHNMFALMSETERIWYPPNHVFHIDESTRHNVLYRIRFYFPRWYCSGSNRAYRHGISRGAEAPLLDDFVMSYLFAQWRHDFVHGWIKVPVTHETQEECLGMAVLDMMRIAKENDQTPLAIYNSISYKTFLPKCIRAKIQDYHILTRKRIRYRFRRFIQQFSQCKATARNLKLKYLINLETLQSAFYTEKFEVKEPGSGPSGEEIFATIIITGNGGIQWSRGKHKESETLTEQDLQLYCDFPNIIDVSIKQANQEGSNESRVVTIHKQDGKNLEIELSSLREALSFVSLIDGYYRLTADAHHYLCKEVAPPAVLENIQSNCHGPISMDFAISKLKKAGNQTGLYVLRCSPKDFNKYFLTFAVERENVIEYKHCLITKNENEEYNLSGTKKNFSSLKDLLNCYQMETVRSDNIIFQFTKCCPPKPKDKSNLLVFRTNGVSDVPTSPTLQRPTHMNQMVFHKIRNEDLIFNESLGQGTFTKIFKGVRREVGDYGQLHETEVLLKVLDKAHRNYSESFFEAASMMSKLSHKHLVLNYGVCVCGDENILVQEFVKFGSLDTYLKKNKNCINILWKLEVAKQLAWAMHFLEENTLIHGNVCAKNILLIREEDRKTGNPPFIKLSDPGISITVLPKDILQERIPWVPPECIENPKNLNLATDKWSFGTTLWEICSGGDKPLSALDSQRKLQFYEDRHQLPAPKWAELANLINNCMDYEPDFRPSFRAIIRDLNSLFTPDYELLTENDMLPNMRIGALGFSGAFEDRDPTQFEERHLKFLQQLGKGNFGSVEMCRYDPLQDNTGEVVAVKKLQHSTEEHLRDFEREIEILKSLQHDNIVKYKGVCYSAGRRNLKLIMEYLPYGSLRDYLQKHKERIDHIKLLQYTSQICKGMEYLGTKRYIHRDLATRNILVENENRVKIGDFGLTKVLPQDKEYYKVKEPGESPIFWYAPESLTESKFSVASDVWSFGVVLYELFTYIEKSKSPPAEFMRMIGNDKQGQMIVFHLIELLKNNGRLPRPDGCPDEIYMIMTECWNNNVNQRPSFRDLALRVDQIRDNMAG
# Summary of the method: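 Cell-free recombinant human JAK2 enzyme activity assay, fluorescence/electrophoretic mobility shift read 1 h after dosing. Screened in duplicate at 25 uM, then concentration-response up to 50 uM; activity as signal loss relative to DMSO.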
# [3] = target: Collagenase 3 (Homo sapiens) (UniProt P45452); experiment: NVS_ENZ_hMMP13: NovaScreen (NVS) Enzymatic Assay for human Matrix Metalloproteinase-13 (MMP13) (AID 2283182)
# Summary of the method: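 Recombinant MMP13 cleaving fluorescent substrate, cell-free, measured 1 h after dosing. Primary duplicate screen at 25 uM; actives tested in concentration-response up to 50 uM; loss of signal relative to DMSO.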
# [4] = target: human Matrix Metalloproteinase-7 (MMP7), MMP7 (gene 4316) (UniProt P09237); experiment: NVS_ENZ_hMMP7: NovaScreen (NVS) Enzymatic Assay for human Matrix Metalloproteinase-7 (MMP7) (AID 2283183)
# Chain of human Matrix Metalloproteinase-7 (MMP7), MMP7 (gene 4316) (P09237 whole entry, looked up): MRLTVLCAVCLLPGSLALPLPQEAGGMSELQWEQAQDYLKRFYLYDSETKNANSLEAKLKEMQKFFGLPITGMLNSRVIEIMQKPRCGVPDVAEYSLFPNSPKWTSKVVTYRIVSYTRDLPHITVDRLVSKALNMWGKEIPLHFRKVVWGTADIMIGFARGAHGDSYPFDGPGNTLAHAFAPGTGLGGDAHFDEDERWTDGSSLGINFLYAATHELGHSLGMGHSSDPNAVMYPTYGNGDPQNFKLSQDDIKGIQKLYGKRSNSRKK
# Summary of the method: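 Cell-free fluorescence enzymatic assay read 1 h after compound addition, activity loss analyzed against DMSO. Primary duplicate testing at 25 uM; compounds meeting threshold rerun in singleton concentration-response up to 50 uM.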
# [5] = target: human MAP Kinase-Activated Protein Kinase 2 (MAPKAPK2), MAPKAPK2 (gene 9261) (UniProt P49137); experiment: NVS_ENZ_hMAPKAPK2: NovaScreen (NVS) Enzymatic Assay for human MAP Kinase-Activated Protein Kinase 2 (MAPKAPK2) (AID 2283178)
# Chain of human MAP Kinase-Activated Protein Kinase 2 (MAPKAPK2), MAPKAPK2 (gene 9261) (P49137 whole entry, looked up): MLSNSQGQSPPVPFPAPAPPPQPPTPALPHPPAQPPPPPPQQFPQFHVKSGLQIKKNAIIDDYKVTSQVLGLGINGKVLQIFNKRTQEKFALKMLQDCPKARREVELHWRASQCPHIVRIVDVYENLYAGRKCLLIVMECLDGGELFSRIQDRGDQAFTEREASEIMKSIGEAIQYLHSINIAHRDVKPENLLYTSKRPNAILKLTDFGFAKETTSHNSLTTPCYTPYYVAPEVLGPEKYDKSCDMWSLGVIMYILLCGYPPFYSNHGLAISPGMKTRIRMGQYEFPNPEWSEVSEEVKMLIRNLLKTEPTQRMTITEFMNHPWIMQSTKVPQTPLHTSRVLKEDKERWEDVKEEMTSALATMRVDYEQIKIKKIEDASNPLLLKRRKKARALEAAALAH
# Summary of the method: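 Cell-free recombinant human MAPKAPK2 activity measured by fluorescence with electrophoretic mobility shift separation of substrate and product, 1 hr after dosing. Loss of signal versus DMSO; primary screen at 25 uM, concentration-response up to 50 uM.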
# [6] = target: Mitogen-activated protein kinase 3 (Homo sapiens) (UniProt P27361); experiment: NVS_ENZ_hMAPK3: NovaScreen (NVS) Enzymatic Assay for human Mitogen-Activated Protein Kinase 3 (MAPK 3) (AID 2283177)
# Chain of Mitogen-activated protein kinase 3 (Homo sapiens) (P27361 whole entry, looked up): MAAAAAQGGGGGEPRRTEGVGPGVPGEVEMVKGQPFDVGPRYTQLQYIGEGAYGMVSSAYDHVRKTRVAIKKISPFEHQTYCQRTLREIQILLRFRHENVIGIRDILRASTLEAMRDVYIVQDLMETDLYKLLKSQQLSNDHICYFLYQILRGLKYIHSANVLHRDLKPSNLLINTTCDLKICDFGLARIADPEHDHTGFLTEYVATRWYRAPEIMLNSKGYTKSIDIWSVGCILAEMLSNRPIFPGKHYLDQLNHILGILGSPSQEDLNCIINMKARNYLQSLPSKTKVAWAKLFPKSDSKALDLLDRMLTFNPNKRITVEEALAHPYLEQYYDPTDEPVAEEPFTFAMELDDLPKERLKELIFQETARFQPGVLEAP
# Summary of the method: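 Cell-free enzymatic assay with recombinant protein and specific substrate; fluorescence and electrophoretic mobility shift read-out 1 h after dosing. Primary screen duplicate at 25 uM; actives then run in concentration-response up to 50 uM, loss of signal versus DMSO.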
# [7] = target: human c-Jun N-terminal Kinases (JNK2), MAPK9 (gene 5601) (UniProt P45984); experiment: NVS_ENZ_hJNK2: NovaScreen (NVS) Enzymatic Assay for human c-Jun N-terminal Kinases (JNK2) (AID 2283171)
# Chain of human c-Jun N-terminal Kinases (JNK2), MAPK9 (gene 5601) (P45984 whole entry, looked up): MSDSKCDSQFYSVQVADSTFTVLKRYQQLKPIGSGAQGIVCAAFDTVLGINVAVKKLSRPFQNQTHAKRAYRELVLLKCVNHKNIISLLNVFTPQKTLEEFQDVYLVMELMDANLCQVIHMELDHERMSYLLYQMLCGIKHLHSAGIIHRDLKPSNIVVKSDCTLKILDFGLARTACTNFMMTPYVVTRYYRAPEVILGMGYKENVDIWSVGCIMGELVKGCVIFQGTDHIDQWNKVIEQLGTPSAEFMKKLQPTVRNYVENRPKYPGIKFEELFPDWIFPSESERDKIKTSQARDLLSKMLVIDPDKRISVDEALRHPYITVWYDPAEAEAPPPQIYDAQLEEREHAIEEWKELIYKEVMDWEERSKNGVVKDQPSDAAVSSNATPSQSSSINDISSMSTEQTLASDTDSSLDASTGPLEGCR
# Summary of the method: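 Cell-free recombinant human JNK2 activity assay; fluorescent substrate and product separated by electrophoretic mobility shift, read 1 h after dosing. Primary duplicate screen at 25 uM; actives run in concentration-response up to 50 uM, relative to DMSO.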
# [8] = target: human Matrix Metalloproteinase-2 (MMP2), MMP2 (gene 4313) (UniProt P08253); experiment: NVS_ENZ_hMMP2: NovaScreen (NVS) Enzymatic Assay for human Matrix Metalloproteinase-2 (MMP2) (AID 2283184)
# Chain of human Matrix Metalloproteinase-2 (MMP2), MMP2 (gene 4313) (P08253 whole entry, looked up): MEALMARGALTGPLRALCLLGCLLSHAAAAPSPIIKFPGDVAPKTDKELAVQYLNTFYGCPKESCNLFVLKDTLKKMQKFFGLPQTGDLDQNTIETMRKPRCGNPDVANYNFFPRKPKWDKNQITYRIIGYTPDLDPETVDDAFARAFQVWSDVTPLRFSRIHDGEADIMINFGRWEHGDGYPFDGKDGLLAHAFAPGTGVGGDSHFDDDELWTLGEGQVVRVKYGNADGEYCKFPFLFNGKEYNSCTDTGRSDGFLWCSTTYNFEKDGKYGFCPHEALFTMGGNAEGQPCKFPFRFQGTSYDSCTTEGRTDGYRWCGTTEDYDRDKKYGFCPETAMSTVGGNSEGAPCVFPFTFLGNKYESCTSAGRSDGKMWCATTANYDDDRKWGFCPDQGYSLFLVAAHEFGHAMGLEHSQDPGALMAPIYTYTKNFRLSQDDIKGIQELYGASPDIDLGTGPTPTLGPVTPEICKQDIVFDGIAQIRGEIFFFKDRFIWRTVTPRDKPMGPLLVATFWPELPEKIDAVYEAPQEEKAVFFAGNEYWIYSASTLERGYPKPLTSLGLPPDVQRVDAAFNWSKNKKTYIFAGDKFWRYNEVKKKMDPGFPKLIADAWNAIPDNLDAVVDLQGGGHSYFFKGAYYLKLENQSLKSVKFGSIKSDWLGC
# Summary of the method: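 Cell-free recombinant MMP2 activity with a fluorescent substrate, read 1 h after dosing. Primary screen in duplicate at 25 uM; actives then run in concentration series; loss of signal fitted versus DMSO.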
# [9] = target: human Insulin Receptor (InsR), INSR (gene 3643) (UniProt P06213); experiment: NVS_ENZ_hInsR: NovaScreen (NVS) Enzymatic Assay for human Insulin Receptor (InsR) (AID 2283168)
# Summary of the method: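 Fluorescent substrate phosphorylation by recombinant kinase, product resolved by electrophoretic mobility shift, read 1 h after dosing. Screened in duplicate at 25 uM; hits (e.g., 30% inhibition) run in concentration-response to 50 uM; DMSO as baseline.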
# [10] = target: human LYN Proto-Oncogene, Src family Tyrosine Kinase (LynA), LYN (gene 4067) (UniProt P07948); experiment: NVS_ENZ_hLynA: NovaScreen (NVS) Enzymatic Assay for human LYN Proto-Oncogene, Src family Tyrosine Kinase (LynA) (AID 2283173)
# Chain of human LYN Proto-Oncogene, Src family Tyrosine Kinase (LynA), LYN (gene 4067) (P07948 whole entry, looked up): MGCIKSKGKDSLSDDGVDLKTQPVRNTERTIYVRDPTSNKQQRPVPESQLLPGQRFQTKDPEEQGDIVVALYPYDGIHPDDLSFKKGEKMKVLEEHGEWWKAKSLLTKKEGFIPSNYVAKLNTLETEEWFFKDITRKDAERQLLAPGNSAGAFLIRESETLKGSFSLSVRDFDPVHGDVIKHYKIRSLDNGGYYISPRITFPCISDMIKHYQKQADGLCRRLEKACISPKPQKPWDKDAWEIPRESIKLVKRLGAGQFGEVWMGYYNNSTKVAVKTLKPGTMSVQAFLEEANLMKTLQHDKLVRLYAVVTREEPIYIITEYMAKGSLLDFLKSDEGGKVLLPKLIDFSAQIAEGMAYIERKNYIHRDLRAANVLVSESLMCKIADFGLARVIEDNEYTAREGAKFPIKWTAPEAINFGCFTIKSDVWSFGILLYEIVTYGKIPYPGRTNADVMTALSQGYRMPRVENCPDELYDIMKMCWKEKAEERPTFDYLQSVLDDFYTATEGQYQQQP
# Procedure: NVS_ENZ_hLynA is a biochemical, single-readout assay that uses extracted gene-proteins in a cell-free assay. Measurements were taken 1 hour after chemical dosing in a 384-well plate.NVS_ENZ_hLynA is one of one assay component(s) measured or calculated from the NVS_ENZ_hLynA assay. It is designed to make measurements of enzyme activity, a form of enzyme reporter, as detected with fluorescence intensity signals by Fluorescence and electrophoretic mobility shift technology.Data from the assay component NVS_ENZ_hLynA was analyzed into 1 assay endpoint. This assay endpoint, NVS_ENZ_hLynA, was analyzed in the positive analysis fitting direction relative to DMSO as the negative control and baseline of activity. Using a type of enzyme reporter, loss-of-signal activity can be used to understand changes in the enzymatic activity as they relate to the gene LYN. Furthermore, this assay endpoint can be referred to as a primary readout, because this assay has produced multiple assay endpoints where this one serves a enzymatic activity function. To generalize the intended target to other relatable targets, this assay endpoint is annotated to the kinase intended target family, where the subfamily is non-receptor tyrosine kinase.
# Binding assays used specific radioligands (tritiated, iodinated) with non-radioactive competitive displacement ligands in agonist or antagonist protocols (as indicated) and various reference compounds and inhibitors to titrate specific binding to receptors and transporters. Most enzyme assays (CYPs, kinases, phosphatases, proteases, HDACs) used recombinant protein and specific substrates (fluorescence mostly, some colorimetric and radioactive) and inhibitors, followed by a biochemical separation of substrate and product. All assays for the biochemical HTS were initially run in duplicate at a single concentration (10 uM for CYP450 assays and 25 uM for all others). […]
smiles,measurement,setting,value
c1ccc2[nH]c(-c3cscn3)nc2c1,outcome,[1],inactive
same,AC50,[2],2.27 µM (active)
C=CCOC(Cn1ccnc1)c1ccc(Cl)cc1Cl (stereo unspecified),outcome,[3],inactive
same,AC50,[4],9.22 µM (active)
N[C@@H](Cc1cc(I)c(Oc2ccc(O)c(I)c2)c(I)c1)C(=O)O,AC50,[2],5.49 µM (active)
same,outcome,[5],inactive
same,AC50,[3],5.14 µM (active)
CCOC(=O)C(C)Oc1ccc(Oc2nc3ccc(Cl)cc3o2)cc1 (stereo unspecified),outcome,[3],inactive
CCCCOC(=O)[C@@H](C)Oc1ccc(Oc2ccc(C(F)(F)F)cn2)cc1,outcome,[4],inactive
O=C(Nc1ccc([N+](=O)[O-])cc1Cl)c1cc(Cl)ccc1O,outcome,[6],inactive
same,outcome,[5],inactive
O=C(O)C1(C(=O)Nc2ccc(Cl)cc2Cl)CC1,outcome,[1],inactive
same,AC50,[7],25 µM (active)
same,outcome,[5],inactive
same,AC50,[8],8.27 µM (active)
CCCCC(CC)CN1C(=O)C2C3C=CC(C3)C2C1=O (stereo unspecified),outcome,[4],inactive
COC(=O)c1ccccc1S(=O)(=O)NC(=O)Nc1nc(OC(F)F)cc(OC(F)F)n1,outcome,[6],inactive
same,outcome,[5],inactive
O=C(c1ccc(O)cc1O)c1ccc(O)cc1O,AC50,[1],25 µM (active)
same,AC50,[9],19.3 µM (active)
same,AC50,[2],21 µM (active)
same,outcome,[10],inactive
CC(C)(c1ccc(O)cc1)c1ccc(O)cc1,outcome,[2],inactive
same,outcome,[7],inactive
same,outcome,[6],inactive
same,outcome,[3],inactive
same,outcome,[4],inactive
C[C@]12CC[C@@H]3c4ccc(O)cc4C[C@@H](CCCCCCCCCS(=O)CCCC(F)(F)C(F)(F)F)[C@H]3[C@@H]1CC[C@@H]2O (stereo partly specified),outcome,[4],inactive
CC1(C)C(C=C(Cl)Cl)C1C(=O)OCc1cccc(Oc2ccccc2)c1 (stereo unspecified),outcome,[4],inactive
Oc1ccc(C(c2ccc(O)cc2)C(Cl)(Cl)Cl)cc1,outcome,[6],inactive
same,outcome,[3],inactive
same,outcome,[4],inactive
CC(C)CCCCCCc1ccc(O)cc1,outcome,[1],inactive
same,outcome,[7],inactive
same,outcome,[6],inactive
same,outcome,[5],inactive
CCOC(=O)[C@H](C)Oc1ccc(Oc2nc3ccc(Cl)cc3o2)cc1,outcome,[3],inactive
COCCO,outcome,[7],inactive
CC(=O)[C@H]1CC[C@H]2[C@@H]3CCC4=CC(=O)CC[C@]4(C)[C@H]3CC[C@]12C,outcome,[1],inactive
CN(C)C(=O)Nc1ccc(Cl)c(Cl)c1,outcome,[9],inactive
CCCCCOC(=O)COc1cc(N2C(=O)C3=C(CCCC3)C2=O)c(F)cc1Cl,outcome,[8],inactive
N#CSCSc1nc2ccccc2s1,outcome,[10],inactive
same,outcome,[5],inactive
S=C([S-])NCCNC(=S)[S-].[Mn+2],AC50,[1],0.306 µM (active)
same,AC50,[6],10 µM (active)
same,AC50,[5],468 nM (active)
same,AC50,[3],6.6 µM (active)
same,outcome,[4],inactive
c1ccc(Nc2ccccc2)cc1,outcome,[2],inactive
CCOC(=O)NCCOc1ccc(Oc2ccccc2)cc1,outcome,[4],inactive
COC(=O)c1ccccc1C(=O)O,outcome,[10],inactive
S=C(S)NCCNC(=S)S.[Mn+2].[S-]C([S-])=NCCN=C([S-])[S-].[Zn+2],AC50,[1],1.08 µM (active) and 3.32 µM (active) and 678 nM (active)
same,AC50,[2],7.51 µM (active) and 40.2 µM (active)
same,outcome,[2],inactive
same,outcome,[7],inactive
same,AC50,[6],6.76 µM (active) and 25 µM (active)
same,AC50,[5],408 nM (active) and 399 nM (active)
same,AC50,[3],16.2 µM (active)
same,outcome,[3],inactive
same,AC50,[4],3.74 µM (active)
COc1nc(C)nc(NC(=O)NS(=O)(=O)c2ccccc2OCCCl)n1,AC50,[5],36200 nM (active)
